Results filed as inconclusive are left out. Where a call stands in place of a potency, no number is given. Calls of active or inactive are those of the source. The call rests on the fitted dose curve.

A short description of the assay: qHTS assay to identify small molecule agonists of the AP-1 signaling pathway - cell viability counter screen (AID 1159525). Further: nearly all actives have a fitted effect of over 55% in size. Conditions: ME-180 (cervical carcinoma) AP-1-bla cells viability, ATP luminescence, 5 h; series mostly up to 76.8 µM. From the text: National Center for Advancing Translational Sciences [NCATS]
NIH Chemical Genomics Center [NCGC]
U.S. Environmental Protection Agency [EPA]
National Institutes of Environmental Health Sciences [NIEHS]
National Toxicology Program [NTP]
U.S. Food and Drug Administration [FDA]
Activator protein-1 (AP-1), a transcription factor, plays an important role in tumor genesis by regulating genes involved in cell proliferation, differentiation, apoptosis, and angiogenesis. AP-1 activity is induced by a complex network of signaling pathways that involves extracellular signals, such as growth factors. The AP-1 protein complex formed from c-Fos and c-Jun binding to the AP-1 response element results in transcriptional activation of genes containing such elements within their promoter.
Low molecular weight molecules have been discovered and developed to modulate various components of these signaling pathways, for example, MAP kinase inhibitors. However, many points of pathway modulation remain untested due to the lack of chemical probes making this signaling locus of general interest.
Using a beta-lactamase reporter-gene under control of the AP-1 response element, a cell-based assay [CellSensor(TM) AP-1-bla ME-180 developed by Invitrogen Corp.] was used to measure EGF-induced signaling. The Tox21 10K library compounds were measured for their ability to positively modulate the action of EC50 EGF on reporter gene activity. Compounds were screened in a 15-pt titration series in 1536-well format. The cytotoxicity of the Tox21 compound library against this cell line was tested in parallel by measuring the intra cellular ATP content in the same wells.
Tox21 Assay Protocol Summary:
2500 cells/5uL in Opti-MEM medium containing 0.5% dialyzed FBS, 0.1 mM NEAA, 1 mM sodium pyruvate and 10 mM HEPES was dispensed into 1536-well black wall/clear bottom plates using a Multidrop dispenser and cells were cultured at 37 degrees Celsius overnight. Next day 23 nL of compounds dissolved in DMSO, positive controls or DMSO were delivered to each well using a pin tool. The plates were incubated at 37 degrees Celsius for 5 hours. 1 uL of LiveBLAzerTM B/G FRET substrate (Solution A+B+C+D) was added to each well using a Flying Reagent Dispenser. After incubated at room temperature for 2.5 hours the plates were measured on an EnVision plate reader at Excitation 405nm, Emission1=460nm and Emission 2=530nm. The %Activity was determined from the ratio of 460nm/530nm.
After the plates were read for Beta-Lactamase assay on Envision; 3 ul Cell Titer Glo (Promega) was added to measure the cytotoxicity and the plates were then incubated at RT in dark for 30 min. The luminescence was read on ViewLux (Perkin Elmer, Shelton, CT) using 6 sec exposure. ViewLux data was expressed as relative luminescence units.
For primary data analysis, raw plate reads for each titration point were first normalized relative to […] EGF control (100%) and DMSO only wells (basal, 0%).
For primary data analysis for viability assay, raw plate reads for each titration point were first normalized Tetra n-octyl ammonium bromide control (-100%) and DMSO (control, 100%).
(In qHTS, concentration-response curves come from the screen itself.)
As for `COP(=O)(O)OC`, the Potency result was “inactive”.

In the case of `COC(=O)c1ccccc1CS(=O)(=O)NC(=O)Nc1nc(OC)cc(OC)n1`, the Potency result was “inactive”.

Turning to `C=CC=O`, the Potency entry was “inactive”.

As to `C#CC(C)(C)O`, the Potency entry was “inactive”.

As for `N=C(N)[Se]`, the Potency result is “inactive”.

On to `O=C(O)c1c(Cl)ccc2cc(Cl)cnc12`, for which the Potency result is “inactive”.

For `CN(CCO)CCO`, the Potency entry was “inactive”.

For `CCC(=O)c1ccc(Cl)cc1`, the Potency result is “inactive”.

Turning to `NNC(N)=O`, the Potency entry was “inactive”.

`CN=CNc1ccc(C)cc1C`: the Potency result is “inactive”.

Consider `CCC1(CC)C(=O)C=CNC1=O`, for which the Potency entry is “inactive”.

As to `C=C(Cl)CSC(=S)N(CC)CC`, the Potency entry is “inactive”.

Regarding `BrCCc1ccccc1`, the Potency result is “inactive”.

For `N#CN`, the Potency entry was “inactive”.

Consider `NC(=O)CS(=O)C(c1ccccc1)c1ccccc1` (stereo not given), for which the Potency entry is “inactive”.

Regarding `O=[N+]([O-])c1cccc(CCl)c1`, the Potency result is “inactive”.

As for `c1ccc2c(c1)CCNC2`, the Potency entry was “inactive”.

For the molecule `CCCCS(=O)(=O)Cl`, the Potency result is “inactive”.

Regarding `CC(C)(C)C(=O)Cl`, the Potency result was “inactive”.

`CCN(CC)CCOC(=O)C(O)(c1ccccc1)c1ccccc1`: the Potency result was “inactive”.

On to `ClC1=C(Cl)C2(Cl)C(CBr)CC1(Cl)C2(Cl)Cl` (stereo not given), for which the Potency result was “inactive”.

On to `CC(Cc1ccccc1)NCCCCl` (stereo not given), for which the Potency result is “inactive”.

For the molecule `O=C(Cl)OCc1ccccc1`, the Potency result is “inactive”.

With `CCOC(=O)CC(SP(=S)(OC)OC)C(=O)OCC` (stereo not given), the Potency entry is “inactive”.

In the case of `CCCCCCCCBr`, the Potency entry is “inactive”.

Consider `CCNP(=S)(OC)O/C(C)=C/C(=O)OC(C)C` (stereo not given), for which the Potency result is “inactive”.

`CC(C)[C@]12CC(=O)[C@H](C)[C@H]1C2`: the Potency result is “inactive”.

For the molecule `NC1(c2ccccc2)CCCCC1`, the Potency entry is “inactive”.

With `S=C=S`, the Potency result was “inactive”.

For the molecule `CCOC(=O)CCl`, the Potency entry is “inactive”.

As to `N[C@@H](Cc1ccc(Oc2cc(I)c(O)c(I)c2)c(I)c1)C(=O)O`, the Potency entry was “inactive”.

In the case of `CCNc1nc(Cl)nc(NC(C)(C)C)n1`, the Potency entry is “inactive”.

Regarding `Cl/C=C/CCl`, the Potency entry is “inactive”.

For the molecule `C/C(=N\NC(=O)Nc1cc(F)cc(F)c1)c1ncccc1C(=O)O`, the Potency entry is “inactive”.

In the case of `CC(C)N(Cc1ccccc1)C(=O)C(C)(C)C`, the Potency result is “inactive”.

`CCOC(=O)C(Cl)Cc1cc(-n2nc(C)n(C(F)F)c2=O)c(F)cc1Cl` (stereo not given): the Potency result is “inactive”.

On to `CCOC(=O)COc1ccc(Cl)cc1Cl`, for which the Potency entry was “inactive”.

Consider `CCN[C@H](C)Cc1cccc(C(F)(F)F)c1`, for which the Potency entry was “inactive”.

Regarding `C=CCc1cc(OC)c2c(c1)OCO2`, the Potency result is “inactive”.

For the molecule `CCN(CC)C1CCCCC1`, the Potency entry was “inactive”.

Values taken from PubChem BioAssay (Tox21).
